Active and inactive are the calls of the source.
What was measured:
[1] = system: Plasmodium falciparum Sir2 (PF13_0152, Sir2A); assay: Plasmodium falciparum Sir2A binding compounds – biochemical, small-molecule microarray, 635 nm fluorescence, primary screen (AID 1098); conditions: fluorescence 635 nm, higher = more signal;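 further: score merges spot fluorescence intensity with its signal-to-noise ratio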
[2] = probe aDKK1 binding to arrayed compounds – biochemical, biotinylated probe, 635/667 nm fluorescence, primary screen (AID 1099); conditions: small-molecule microarray, higher = more signal;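 further: score merges 667nm spot fluorescence with signal to noise across triplicate slides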
[3] = probe aCHRDL2 binding to arrayed compounds – biochemical, biotinylated probe, 635/667 nm fluorescence, primary screen (AID 1100); conditions: small-molecule microarray, higher = more signal
[4] = change in splice reporter luminescence, either direction, cell-based, HEK293, spliceosome inhibition project, primary screen (AID 1101); conditions: HEK293 splicing luciferase reporter, 24 h, higher = more signal, called active from +8 up or from −8 down;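 further: HEK293 cells carrying a splicing-competent luciferase reporter gene; test concentration not given here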
[5] = molecular target: Fibroblast growth factor 10 (Homo sapiens) (UniProt O15520); assay: compounds binding fibroblast growth factor 10 – biochemical, small-molecule microarray, 635 nm fluorescence, primary screen (AID 1102); conditions: FGF10 binding, fluorescence 635 nm, higher = more signal
Fibroblast growth factor 10 (Homo sapiens), sequence (O15520 whole entry, looked up): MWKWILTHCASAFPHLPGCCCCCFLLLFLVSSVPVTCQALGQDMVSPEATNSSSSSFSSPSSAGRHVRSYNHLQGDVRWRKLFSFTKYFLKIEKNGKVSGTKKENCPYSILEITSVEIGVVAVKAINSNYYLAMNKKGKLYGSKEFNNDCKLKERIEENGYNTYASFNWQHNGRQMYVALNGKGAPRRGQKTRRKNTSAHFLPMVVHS

[6] = system: glycogen synthase kinase-3 (GSK3A per assay name; protocol says GSK3B); assay: compounds binding glycogen synthase kinase-3 – biochemical, small-molecule microarray, 635 nm fluorescence, GSK3A, primary screen (AID 1103); conditions: fluorescence 635 nm, higher = more signal; further: the record names both GSK3A and GSK3B
[7] = molecular target: Epidermal growth factor receptor (Homo sapiens) (UniProt P00533); assay: compounds binding epidermal growth factor receptor – biochemical, small-molecule microarray, 635 nm fluorescence, primary screen (AID 1104); conditions: EGFR binding, higher = more signal;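 further: score merges 667 nm emission intensity with spot signal to noise over triplicate slides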
Epidermal growth factor receptor (Homo sapiens), sequence (P00533 whole entry, looked up): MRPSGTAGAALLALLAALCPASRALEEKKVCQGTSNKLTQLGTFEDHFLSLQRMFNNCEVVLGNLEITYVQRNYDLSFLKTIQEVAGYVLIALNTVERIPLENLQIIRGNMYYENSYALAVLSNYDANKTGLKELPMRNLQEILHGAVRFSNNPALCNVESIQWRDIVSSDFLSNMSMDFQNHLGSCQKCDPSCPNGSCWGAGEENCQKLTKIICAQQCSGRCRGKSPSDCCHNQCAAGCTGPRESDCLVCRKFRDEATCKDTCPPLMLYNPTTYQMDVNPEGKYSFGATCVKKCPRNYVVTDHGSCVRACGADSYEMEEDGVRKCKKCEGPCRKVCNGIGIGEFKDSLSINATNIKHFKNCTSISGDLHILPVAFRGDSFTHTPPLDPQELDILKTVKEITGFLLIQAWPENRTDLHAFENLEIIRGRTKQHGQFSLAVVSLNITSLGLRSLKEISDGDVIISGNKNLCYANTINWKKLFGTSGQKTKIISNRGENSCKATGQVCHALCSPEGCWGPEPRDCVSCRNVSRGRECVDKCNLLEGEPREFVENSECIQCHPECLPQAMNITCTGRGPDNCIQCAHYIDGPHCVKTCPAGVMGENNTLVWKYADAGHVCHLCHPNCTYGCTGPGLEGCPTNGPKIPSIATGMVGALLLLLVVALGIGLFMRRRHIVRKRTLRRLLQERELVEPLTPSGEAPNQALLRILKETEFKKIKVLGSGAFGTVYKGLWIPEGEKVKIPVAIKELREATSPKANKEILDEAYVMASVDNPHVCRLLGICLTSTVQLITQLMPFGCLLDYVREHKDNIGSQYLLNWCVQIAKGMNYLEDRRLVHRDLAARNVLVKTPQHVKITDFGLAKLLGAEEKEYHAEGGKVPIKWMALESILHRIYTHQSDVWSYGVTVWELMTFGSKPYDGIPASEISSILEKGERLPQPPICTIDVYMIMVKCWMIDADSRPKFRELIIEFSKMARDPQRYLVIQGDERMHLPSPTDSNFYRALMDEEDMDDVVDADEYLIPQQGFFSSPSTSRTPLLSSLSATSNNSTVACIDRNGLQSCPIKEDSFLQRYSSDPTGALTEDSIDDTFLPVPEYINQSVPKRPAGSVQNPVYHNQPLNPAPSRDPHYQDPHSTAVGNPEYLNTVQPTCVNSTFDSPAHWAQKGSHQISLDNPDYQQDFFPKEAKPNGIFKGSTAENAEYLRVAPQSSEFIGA

[8] = molecular target: Follistatin-related protein 3 (Homo sapiens) (UniProt O95633); assay: compounds binding follistatin-related protein 3 – biochemical, small-molecule microarray, 635 nm fluorescence, primary screen (AID 1105); conditions: FSTL3 binding, higher = more signal;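 further: score merges emission near 667 nm and signal to noise per printed spot across three slides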
Follistatin-related protein 3 (Homo sapiens), sequence (O95633 whole entry, looked up): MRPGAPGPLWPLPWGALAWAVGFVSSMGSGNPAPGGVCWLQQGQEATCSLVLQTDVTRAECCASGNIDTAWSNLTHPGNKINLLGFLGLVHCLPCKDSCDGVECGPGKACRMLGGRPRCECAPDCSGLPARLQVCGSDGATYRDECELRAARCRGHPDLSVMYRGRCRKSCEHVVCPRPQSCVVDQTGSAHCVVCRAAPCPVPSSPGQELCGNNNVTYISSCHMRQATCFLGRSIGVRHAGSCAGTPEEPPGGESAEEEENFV

[9] = molecular target: Dickkopf-related protein 1 (Homo sapiens) (UniProt O94907); assay: small molecules binding DKK1 protein – biochemical, small-molecule microarray, 635 nm fluorescence scan, primary screen (AID 1106); conditions: higher = more signal;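 further: score merges emission near 667 nm with signal to noise over three replicate slides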
Dickkopf-related protein 1 (Homo sapiens), sequence (O94907 whole entry, looked up): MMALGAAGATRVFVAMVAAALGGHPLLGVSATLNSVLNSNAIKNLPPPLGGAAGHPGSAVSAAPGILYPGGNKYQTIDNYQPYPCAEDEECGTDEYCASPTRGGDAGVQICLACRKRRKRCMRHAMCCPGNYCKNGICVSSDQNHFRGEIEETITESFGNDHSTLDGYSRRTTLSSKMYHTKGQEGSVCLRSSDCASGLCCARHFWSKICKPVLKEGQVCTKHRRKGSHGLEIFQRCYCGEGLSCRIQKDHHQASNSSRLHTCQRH

[10] = system: Inhibin beta A chain (activin A); assay: small molecules binding activin A – biochemical, small-molecule microarray, 635 nm fluorescence scan, primary screen (AID 1107); conditions: INHBA, higher = more signal;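 further: mouse activin A protein probed at 4.33 µg/mL on printed slides; score merges bound-protein fluorescence near 667 nm with spot signal-to-noise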
[11] = system: Human papillomavirus type 1a protein E7 (residues 44-93); assay: small molecules binding HPV E7 44-93 – biochemical, small-molecule microarray, residues 44-93, 635 nm fluorescence, primary screen (AID 1108); conditions: fluorescence 635 nm, higher = more signal;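 further: E7 fragment applied at 1 µg/mL in TBST for 1 h at 4 C; score combines spot fluorescence with its signal to noise ratio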
[12] = hepatitis C replication reporter changes, two-sided – Huh7 cells, luciferase reporter, HCV replication inhibitor project, primary screen (AID 1109); conditions: Huh7 HCV replicon luciferase reporter, 48 h; higher = more signal;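 further: huh7 hepatoma cells harbouring a luciferase neomycin HCV replicon reporter; luciferase luminescence as measure of HCV replicon replication; test concentration not given here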
[13] = molecular target: Left-right determination factor 2 (Homo sapiens) (UniProt O00292); assay: small molecules binding LEFTY2 protein – biochemical, small-molecule microarray, 635 nm fluorescence scan, primary screen (AID 1110); conditions: higher = more signal
Left-right determination factor 2 (Homo sapiens), sequence (O00292 whole entry, looked up): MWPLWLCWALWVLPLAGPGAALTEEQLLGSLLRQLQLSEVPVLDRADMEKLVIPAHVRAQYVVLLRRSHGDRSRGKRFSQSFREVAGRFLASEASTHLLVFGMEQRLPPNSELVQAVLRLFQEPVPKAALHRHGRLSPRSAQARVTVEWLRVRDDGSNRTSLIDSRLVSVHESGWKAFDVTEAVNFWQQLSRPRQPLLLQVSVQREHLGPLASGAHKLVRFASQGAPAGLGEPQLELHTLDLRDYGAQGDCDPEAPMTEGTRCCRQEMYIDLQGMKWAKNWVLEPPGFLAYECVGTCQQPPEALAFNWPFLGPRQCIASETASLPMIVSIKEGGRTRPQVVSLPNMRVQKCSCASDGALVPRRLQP

[14] = molecular target: Calmodulin-1 (Homo sapiens) (UniProt P0DP23); assay: small molecules binding calmodulin-1 with EGTA – biochemical, small-molecule microarray, Cy5-labelled CALM1, profiling panel (AID 1111); conditions: Cy5-CALM1 binding fluorescence, higher = more signal;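 further: labelled calmodulin applied in Tris saline Tween buffer holding calcium plus EGTA and DTT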
[15] = molecular target: Calmodulin-1 (Homo sapiens) (UniProt P0DP23); assay: small molecules binding Ca-loaded calmodulin-1 – biochemical, small-molecule microarray, Cy5-labelled CALM1, plus calcium, artefact control for SMM control-protein annotation, profiling panel (AID 1112); conditions: Cy5-CALM1 binding fluorescence, higher = more signal;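 further: score merges spot fluorescence with signal to noise from triplicate slides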
[16] = probe aWnt5a binding to arrayed compounds – biochemical, biotinylated probe, 635/667 nm fluorescence, primary screen (AID 1113); conditions: small-molecule microarray, higher = more signal;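 further: score merges 667 nm fluorescence intensity with signal-to-noise per printed feature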
[17] = probe aShh binding to arrayed compounds – biochemical, biotinylated probe, 635/667 nm fluorescence, primary screen (AID 1114); conditions: small-molecule microarray, higher = more signal;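 further: probe is biotin-labelled aShh protein from a stem cell growth factor screen; measures binding of labelled protein to compounds printed on the slide; score merges feature fluorescence at 667 nm with signal-to-noise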
[18] = probe aNog binding to arrayed compounds – biochemical, biotinylated probe, 635/667 nm fluorescence, primary screen (AID 1115); conditions: small-molecule microarray, higher = more signal;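 further: probe is biotinylated aNog protein used at 0.15 µg/mL for 1 h at 4 C; z-score combines 667 nm fluorescence of each spot with its signal to noise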
[19] = molecular target: Torsin-1A-interacting protein 1 (Homo sapiens) (UniProt Q5JTV8); assay: compound microarray binding of lysate hLAP1 – cell lysate, small-molecule microarray, COS7 lysate, 635/667 nm fluorescence, primary screen (AID 1116); conditions: 635 nm fluorescence, higher = more signal
Torsin-1A-interacting protein 1 (Homo sapiens), sequence (Q5JTV8 whole entry, looked up): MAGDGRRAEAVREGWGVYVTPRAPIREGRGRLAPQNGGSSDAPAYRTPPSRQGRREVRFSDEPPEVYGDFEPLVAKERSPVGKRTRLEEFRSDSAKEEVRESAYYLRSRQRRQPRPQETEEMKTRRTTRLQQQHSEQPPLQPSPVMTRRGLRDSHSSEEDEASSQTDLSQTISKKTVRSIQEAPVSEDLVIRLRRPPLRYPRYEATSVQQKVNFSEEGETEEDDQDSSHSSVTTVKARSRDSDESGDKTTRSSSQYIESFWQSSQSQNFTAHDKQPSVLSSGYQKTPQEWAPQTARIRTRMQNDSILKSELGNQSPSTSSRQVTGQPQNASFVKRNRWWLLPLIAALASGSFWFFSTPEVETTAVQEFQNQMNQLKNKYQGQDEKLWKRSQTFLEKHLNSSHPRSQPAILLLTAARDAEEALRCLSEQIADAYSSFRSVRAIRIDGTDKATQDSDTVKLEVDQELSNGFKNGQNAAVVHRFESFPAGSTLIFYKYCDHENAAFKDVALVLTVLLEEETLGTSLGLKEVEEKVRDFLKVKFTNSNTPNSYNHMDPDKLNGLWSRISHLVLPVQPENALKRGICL

[20] = molecular target: Alpha-bungarotoxin (Bungarus multicinctus) (UniProt P60615); assay: compounds binding labelled alpha-BTX control protein – biochemical, small-molecule microarray, Alexa647 label, 635/667 nm fluorescence, artefact control for SMM control protein annotation, profiling panel (AID 1117); conditions: alpha-BTX-A647 binding fluorescence, higher = more signal
Alpha-bungarotoxin (Bungarus multicinctus), sequence (P60615 whole entry, looked up): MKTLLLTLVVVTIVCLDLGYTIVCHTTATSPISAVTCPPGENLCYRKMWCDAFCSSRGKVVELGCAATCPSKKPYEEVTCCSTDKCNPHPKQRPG

| Compound | composite z-score [1] | composite z-score [2] | composite z-score [3] | z-score [4] | composite z-score [5] | composite z-score [6] | composite z-score [7] | composite z-score [8] | composite z-score [9] | composite z-score [10] | composite z-score [11] | z-score [12] | composite z-score [13] | composite z-score [14] | composite z-score [15] | composite z-score [16] | composite z-score [17] | composite z-score [18] | composite z-score [19] | composite z-score [20] |
| --- | --- | --- | --- | --- | --- | --- | --- | --- | --- | --- | --- | --- | --- | --- | --- | --- | --- | --- | --- | --- |
| NCCCCCNC(=O)[C@@H]1C[C@@H]2C(=O)N3CCC[C@H]3C(=O)N2[C@@H]1c1ccc(O)cc1 | 1.1 | 0.919 | 0.857 | -0.274 (inactive) | 0.927 | 1.14 | 0.114 | 0.495 | 0.853 | 0.98 | 1.31 | -0.837 | 0.732 | 1.09 | 1.12 | 0.216 | 0.163 | -0.477 | 1.05 | 0.494 |
| CCCCC=C[C@@H](NC(=O)c1ccccc1)c1ccccc1 | 0.322 | 0.357 | 0.732 | -0.696 (inactive) | 0.659 | 1.22 | -0.056 | 0.79 | 0.0017 | 1.01 | 1.38 | 1.02 | -0.174 | 1.87 | 1.28 | -0.0229 | -0.253 | -0.578 | 0.206 | 0.448 |
| CC(=O)N1CC(C(O)C2C=CC3C(=O)NC(=O)C3N2Nc2ccc(Cl)cc2Cl)c2ccccc21 (stereo not given) | 0.669 | 1.95 | 1.07 | 0.622 (inactive) | 0.693 | -0.28 | -0.105 | 0.797 | 0.0106 | 1.19 | 0.759 | -0.819 | -0.138 | 1.18 | 0.789 | 0.0437 | 0.806 | 1.5 | 0.033 | 0.869 |
| CC(CO)N1C(=O)[C@@H]2[C@H]3C(=O)OCC=C[C@H]3OC23C=CCN(c2ccc(Cl)cc2)C(=O)[C@@H]13 (stereo not given in full) | 1.93 | -0.125 | 0.837 | -0.00913 (inactive) | -1.59 | -0.501 | -2.15 | -2.43 | -1.92 | -3.56 | -0.716 | -0.205 | -2.63 | -0.669 | -0.934 | -0.178 | 1.71 | -0.273 | -1.67 | -1.94 |
| CCCCC(=O)N(CCN1CCOCC1)[C@@H]1CC(C(=O)NCCO)=C[C@H](Oc2c(I)cc(CO)cc2OC)[C@H]1O | 0.787 | -0.309 | -0.764 | 0.751 (inactive) | 0.318 | 0.725 | 0.349 | 0.412 | 0.817 | 0.0845 | 0.33 | 0.282 | 0.653 | -0.282 | -0.598 | -0.19 | -0.358 | -0.31 | -0.0458 | 0.354 |
| COCCOC(=O)N1C(=O)[C@@]2(c3cc(C#CCC(C(=O)OC)C(=O)OC)ccc31)[C@H](C(=O)NC[C@H](O)c1ccccc1)[C@H]1C(=O)O[C@H](c3ccccc3)[C@H](c3ccccc3)N1[C@@H]2c1ccc(O)cc1 | 1.17 | -0.0319 | 0.521 | 0.556 (inactive) | 0.923 | 1.22 | -0.239 | 0.186 | -0.224 | -0.29 | 1.37 | -0.545 | 0.102 | 1.65 | 0.247 | -0.0194 | -0.0146 | -0.038 | 1.37 | 0.195 |
| COc1cc2c(cc1O)C(c1ccc(CN3CCCC3)cc1)N(C)CC2 (stereo not given) | 0.232 | -0.0829 | -0.275 | -0.00442 (inactive) | 0.167 | -1.27 | -0.419 | -0.567 | -0.622 | -0.172 | -1.7 | -1.02 | 0.351 | 0.571 | 0.673 | -0.173 | -0.359 | 0.452 | -0.862 | 0.0735 |
| O=C1C2C=CC(C(O)c3cc(C(F)(F)F)cc(C(F)(F)F)c3)N(Nc3ccccc3F)C2C(=O)N1c1ccccc1 (stereo not given) | 0.99 | 1.09 | 1.03 | 0.537 (inactive) | 0.223 | 0.708 | -0.855 | -0.19 | -0.795 | 0.37 | 0.962 | -2.74 | -0.327 | 0.896 | 0.681 | -0.043 | 0.957 | 1.97 | 0.985 | 0.383 |
| COc1ccc([Si](C)(C)[C@@H]2[C@@H](CCn3cc([C@H](O)c4ccccc4)nn3)O[C@]3(C(=O)N(Cc4cccc(N5C(=O)c6cccc7cccc5c67)c4)c4ccccc43)[C@H]2C)cc1 | -0.225 | -0.0463 | 0.575 | 1.41 (inactive) | -0.365 | -0.83 | -1.32 | -0.607 | -1.02 | -0.317 | 1.04 | -2.89 | -1.54 | 0.114 | 0.364 | -0.232 | -0.221 | 0.262 | -0.364 | 0.0544 |
| O=C(O)[C@@H]1C[C@@H]2C(=O)N3CCC[C@H]3C(=O)N2[C@@H]1c1cccc(OCCO)c1 | 2.07 | 2.67 | 1.72 | 0.0627 (inactive) | 1.36 | 1.44 | 1.41 | 1.54 | 1.9 | 1.98 | 1.49 | -0.444 | 1.56 | 1.69 | 0.815 | 0.94 | 2.65 | 3.05 | 3.85 | 2.99 |

Reference: PubChem BioAssay
